Reference: PubChem BioAssay AID1347383 (Zoeller Lab, School of Medicine, Boston University, 2020)
Activity calls are given as the source filed them.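 Rule for the calls: active = cell survival after UV exposure 2 SD above solvent-only control wells at 10 µM, confirmed on one or two repeats; inactive = the rest.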

Assay: cell survival after pyrene fatty acid photosensitization – ZR-82 cells, Analyticon library, screen 2, phospholipid biosynthesis inhibitor project, primary screen (AID 1347383);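 note: survival reflects blocked phospholipid synthesis cutting uptake of the phototoxic fatty acid; compound and fatty acid exposure 3 h then viability read next day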
Conditions: ZR-82 CHO cells, pyrene-fatty acid UV killing, CellTiter Blue; at 10 µM; peroxisome-deficient CHO-K1 variant; with DGAT-1, DGAT-2 and ACAT inhibitors

Row | Compound | outcome
1 | COc1cc(/C=C/C(=O)O)cc(OC)c1OC | inactive
2 | COc1c(OC)c2occc2c2oc(=O)ccc12 | inactive
3 | CC(C)(O)c1ccc2c(c1)CCC1C(C)(C(=O)O)CCCC21C (centres undefined) | inactive
4 | CC(C)=CCCC(C)(O)C1CC[C@]2(C)C1CC[C@@H]1[C@@]3(C)CCC(=O)C(C)(C)[C@@H]3CC[C@]12C (some centres undefined) | inactive
5 | CN1[C@@H]2CC[C@H]1CC(OC(=O)C(CO)c1ccccc1)C2 (some centres undefined) | inactive
6 | COc1cc(CC(C)C(C)Cc2ccc(O)c(O)c2)ccc1O (centres undefined) | inactive
7 | CCCCCCCCC(=O)/C=C/C=C/C(=O)CCCC(=O)O | inactive
8 | OCCc1ccc(O)cc1O | inactive
9 | O=C(/C=C/c1ccc(O)cc1)c1ccc(O)cc1O | inactive
10 | CC[C@H](CC[C@@H](C)[C@H]1CC[C@H]2[C@@H]3CC=C4C[C@@H](O)CC[C@]4(C)[C@H]3CC[C@]12C)C(C)C | inactive
11 | CCCCCC1=C(CO)C(O)C(O)CC1=O (centres undefined) | inactive
12 | COc1cc(C(O)C(C)O)ccc1OC(C)Cc1cc(OC)c(OC)c(OC)c1 (centres undefined) | inactive
13 | C[C@]1(C=O)[C@H]2CC[C@]3(C)O[C@@]14C(=O)c1cc(O)ccc1C(=O)C4=C[C@@H]23 | inactive
14 | C/C=C(/C(=O)O)N1C(=O)C=C(C)C1=O | inactive
15 | CC(=O)OC1C(O)C2C(C)C3=CC(=O)OC3(O)CC2C2(C)CCCC(C)(CO)C12 (centres undefined) | inactive
16 | CC1=CC2=C(C(=O)OC2O)C(O)C2CC(C)(C)CC12 (centres undefined) | inactive
17 | C=C1CCC2OC(=O)C(C)=C2C2C1C13OC1(CC(C)C3=O)C1OC21C (centres undefined) | inactive
18 | CC(=O)O[C@@H]1CC[C@@]2(C)C(CC[C@]3(C)C2C(=O)C=C2[C@@H]4[C@@H](C)[C@H](C)CC[C@]4(C)CC[C@]23C)[C@@]1(C)C(=O)O (some centres undefined) | inactive
19 | CC1=CC2=C(C=O)C(=O)[C@](C)(O)[C@@H](O)C2=CO1 | inactive
20 | O=C(/C=C/c1ccccc1)c1ccccc1O | inactive

Row | Compound | outcome
21 | CC1CC(O)/C=C/C(O)CCC(=O)Cc2c(Cl)c(O)cc(O)c2C(=O)O1 (centres undefined) | inactive
22 | COc1cc(O)cc(O)c1C(=O)/C=C/c1ccc(O)cc1 | inactive
23 | O=C1c2ccc(O)cc2C(=O)c2ccc(O)cc21 | inactive
24 | CC1=C2C(=O)O[C@@H](c3ccoc3)[C@]2(C)CCC1=O | inactive
25 | C=CC(C)(C)c1cc2cc(CC(O)C(C)(C)O)c(OC)cc2oc1=O (centres undefined) | inactive
26 | C=CCc1ccc(OC(C)Cc2cc(OC)c(OC)c(OC)c2)c(OC)c1 (centres undefined) | inactive
27 | CC1=CCC(C(C)C)c2cc(C)c(O)cc21 (centres undefined) | inactive
28 | CC(=O)c1c(O)cc(O)c(C/C=C(\C)CCC=C(C)C)c1O | inactive
29 | COc1cc(/C=C/c2ccc(O)cc2)cc(OC)c1 | inactive
30 | C/C=C/C1=C(Cl)C(=O)[C@@H](O)[C@@]1(O)C(=O)OC | inactive
31 | CC(=O)OC(C(=O)/C=C(\C)CCCC1=CC(=O)OC1)C(C)C (centres undefined) | inactive
32 | OC1CC(c2ccccc2)C(O)C(O)C1c1ccccc1 (centres undefined) | inactive
33 | CC[C@H](C)C(=O)O[C@H]1CCC=C2C=C[C@H](C)[C@H](CC[C@H]3C[C@@H](O)CC(=O)O3)[C@H]21 | inactive
34 | CC1Cc2cc(O)c(O)cc2C(c2ccc(O)cc2)C1C (centres undefined) | inactive
35 | O=C(O)CCC(=O)Cc1ccccc1 | inactive
36 | C=CCc1ccc(O)c(O)c1 | inactive
37 | C/C=C/C=C/C(=O)N1CC[C@]23c4ccccc4N[C@H]4N(C)c5cccc6c5[C@]42CCN([C@H]6C2OC2(C)C)[C@H]13 (some centres undefined) | inactive
38 | C/C=C/CCc1cc(O)c2c(c1)OC(C)C2CO (centres undefined) | inactive
39 | O=C1NC(Cc2c[nH]c3ccccc23)C(=O)NC1Cc1ccccc1 (centres undefined) | inactive
